Results reported in PubChem BioAssay AID488905 (Broad Institute, 2010).
Results with a measured potency or affinity are listed apart. Inconclusive results are not listed. Active and inactive are the calls of the source.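 Rule for the calls: active = growth inhibition lowering dye signal, with fitted half-maximal dose at most ten times the top valid dose; inconclusive = flat curve inhibiting 30 to 70 percent, or unreliable fit; inactive = the rest, including effects in the opposite direction.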

Assay: growth inhibition of azole-resistant C. albicans, dose response, CaCi-8 strain, Alamar Blue, dry powder, set 3 (AID 488905)
Settings: C. albicans CaCi-8 + fluconazole, 48 h; series mostly up to 26 µM

Structure (SMILES) | outcome
O=C(c1ccc(Cl)cc1)N1CCN(c2cccc(C(F)(F)F)n2)CC1 | inactive
COCCC(=O)N1CCN(c2ccccn2)CC1 | inactive
Cc1cccc(N2CCN(C(=O)c3ccc(Cl)cc3)CC2)n1 | inactive
O=C(c1ccccc1)N1CCN(c2ccccn2)CC1 | inactive
COc1cccnc1N1CCN(C(=O)c2ccc(Cl)cc2)CC1 | inactive
Cn1ccnc1N1CCN(C(=O)c2ccc(Cl)cc2)CC1 | inactive
O=C(c1ccc(Cl)cc1)N1CCN(c2cnccn2)CC1 | inactive
